Data as given in PubChem BioAssay.

Test system: Human papillomavirus type 1a protein E7 (residues 44-93)
Test: small molecules binding HPV E7 44-93 – biochemical, small-molecule microarray, residues 44-93, 635 nm fluorescence, primary screen (AID 1108);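 further: E7 fragment applied at 1 µg/mL in TBST for 1 h at 4 C; score combines spot fluorescence with its signal to noise ratio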
Details: fluorescence 635 nm, higher = more signal

SMILES	composite z-score
O=C1C2C=CC(C(O)c3cccc4ccccc34)N(n3cnnc3)C2C(=O)N1Cc1ccccc1 (configuration not stated)	0.0125
O=C1C2C=CC(C(O)c3ccc(B(O)O)cc3)N(Nc3ccc([N+](=O)[O-])cc3)C2C(=O)N1c1ccccc1 (configuration not stated)	1.38
COCCOC(=O)N1C(=O)[C@@]2(c3ccccc31)[C@H](c1ccc(O)cc1)N1[C@H](c3ccccc3)[C@H](c3ccccc3)OC(=O)[C@H]1[C@@H]2C(N)=O	-1.11
O=C1C2C=CC(C(O)CCc3ccccc3)N(Nc3ccccc3)C2C(=O)N1c1ccccc1 (configuration not stated)	0.0852
COc1ccc([Si](C)(C)[C@H]2[C@H](CC(=O)N3CCC[C@H]3CO)O[C@@]3(C(=O)N(c4ccccc4)c4ccccc43)[C@@H]2C)cc1	-0.542
CCCNC(=O)[C@@]1(C)c2ccccc2C(=O)N(Cc2ccc(OC(F)(F)F)cc2)[C@H]1c1ccc(CO)cc1	-0.481

Test system: not listed separately
Test: hepatitis C replication reporter changes, two-sided – Huh7 cells, luciferase reporter, HCV replication inhibitor project, primary screen (AID 1109);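 further: huh7 hepatoma cells harbouring a luciferase neomycin HCV replicon reporter; luciferase luminescence as measure of HCV replicon replication; test concentration not given here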
Details: Huh7 HCV replicon luciferase reporter, 48 h; higher = more signal

SMILES	z-score
C=CCN1C(=O)[C@@]2(O[C@@H](CCO)[C@H]([Si](C)(C)c3ccc(OC)cc3)[C@H]2C)c2cc(NC(C)=O)ccc21	-3.7
O=C1O[C@@H](c2ccccc2)[C@@H](c2ccccc2)N2[C@@H](c3ccc(O)cc3)[C@]3(C(=O)Nc4ccc(C#CCCO)cc43)[C@@H](C(=O)N3CCCCCCC3)[C@H]12	-1.18
NC(=O)[C@]1(Cc2ccccc2)N=C(c2ccc(OCCCO)cc2)O[C@@H]1c1ccccc1	-0.772
O=C1O[C@H](c2ccccc2)[C@H](c2ccccc2)N2[C@H]1[C@@H](C(=O)NC[C@H](O)c1ccccc1)[C@]1(C(=O)Nc3ccc(C#CC4=CCCCC4)cc31)[C@H]2c1ccc(O)cc1	-2.02
C=C[C@H](C)[C@H](O)c1ccc(OCCO)cc1	-1.54
O=S(=O)(NCCCO)c1ccc(Br)cc1	-0.164
O=C1c2ccccc2[C@](Cc2ccccc2I)(C(=O)O)[C@H](c2ccc(CO)cc2)N1Cc1ccccc1C(F)(F)F	-0.702
CCOC(=O)C1=C[C@@H](C(C)(C)C)N(S(=O)(=O)c2ccc(C)cc2)[C@H]1c1ccc(Cl)c(Cl)c1	-0.501
COCC1=C([C@H](O)CCc2ccccc2)[C@H](CO)[C@@H]2C(=O)N(Cc3ccccc3)C(=O)[C@@H]2C1	-0.711
C[N+](C)(C)CCCC[C@@H]1NC(=O)[C@H]2C[C@@H](C(=O)O)[C@@H](c3cccc(OCCO)c3)N2C1=O	-0.774
COc1ccc([Si](C)(C)[C@H]2[C@H](CC(=O)N3CCC[C@H]3CO)O[C@@]3(C(=O)N(Cc4cccc(N5CCC5=O)c4)c4ccccc43)[C@@H]2C)cc1	-2.36
C=CCNC(=O)[C@H]1[C@@H]2C(=O)O[C@@H](c3ccccc3)[C@@H](c3ccccc3)N2[C@@H](c2ccc(OCCO)cc2)[C@]12C(=O)N(C(=O)OCCOC)c1ccc(C#CC3(O)CCCCCC3)cc12	-2.07
CCCCN1CC=CC23O[C@@H]4C=CCCOC(=O)C4[C@H]2C(=O)N(CCCO)[C@@H]3C1=O (some centres not stated)	-1.1
O=C(N1CCCCC1)[C@]1(CCS(=O)(=O)c2ccccc2)N=C(c2ccc(OCCCO)cc2)O[C@@H]1c1ccccc1	-3.16
O=C1c2ccccc2[C@@]2(Cc3ccccc3N(Cc3ccccc3)C2=O)[C@H](c2ccc(CO)cc2)N1Cc1ccccc1C(F)(F)F	-0.353
CC(C)C(=C=CC[C@H](O)c1ccccc1OCCO)CCO	-1.32
C=CCC(OC(C)=O)[C@@H]1[C@@H](N(Cc2cc3ccccc3o2)C(=O)c2ccc(C)cc2)c2cc(OCCCO)ccc2N1C(=O)c1ccc(-c2ccccc2)cc1 (some centres not stated)	-1.67
CC(C)(C)OC(=O)CC[C@@]1(C(=O)NCC(O)CO)N=C(c2ccc(OCCCO)cc2)O[C@@H]1c1ccccc1 (some centres not stated)	0.821

SMILES	z-score
CCOC(=O)C1=CC[C@@H](c2cccc(Cl)c2)N(S(=O)(=O)c2ccc(C)cc2)[C@H]1c1ccc(C#N)cc1	-1.95
COC(=O)[C@@]1(Cc2ccc(OC)cc2)[C@H]2c3cc(C(=O)N(C)C)n(Cc4ccc(OC)c(OC)c4)c3C[C@H]2CN1C(=O)c1ccccc1	-1.09
OCCCc1cc[n+](Cc2cccc(OC(F)(F)F)c2)cc1	0.242
O=C1O[C@@H](c2ccccc2)[C@@H](c2ccccc2)N2[C@@H](c3ccc(O)cc3)[C@]3(C(=O)Nc4ccccc43)[C@@H](C(=O)N3CCCCCCC3)[C@H]12	-1.93
COCCCNC(=O)[C@@]1(C)c2ccccc2C(=O)N(Cc2ccccc2)[C@H]1c1ccc(CO)cc1	-1.86
COc1ccc([Si](C)(C)[C@H]2[C@H](CCO)O[C@@]3(C(=O)N(Cc4ccccc4)c4ccc(N5C(=O)COc6ccccc65)cc43)[C@@H]2C)cc1	-4.64
C=C(C)[C@@H]1CC=C(C(O)C2C=CC3C(=O)N(Cc4ccccc4)C(=O)C3N2n2cnnc2)CC1 (some centres not stated)	-2.2
C=C(CCCC)C(=O)CC[C@H](OC(=O)c1ccccc1-c1ccccc1C(=O)O)c1ccc(CO)o1	-0.872
O=C1C2C=CC(C(O)C3CC=CCC3)N(n3cnnc3)C2C(=O)N1Cc1ccccc1 (configuration not stated)	-0.151
C=CCC(OC(C)=O)[C@@H]1[C@@H](N(Cc2cc3ccccc3o2)C(=O)c2ccc(-c3ccccc3)cc2)c2cc(OCCCO)ccc2N1C(=O)Cc1ccc2ccccc2c1 (some centres not stated)	-0.532
O=[N+]([O-])c1ccc(C[n+]2ccc(CCCO)cc2)o1	-0.341
CC(c1ccccc1)C(O)C1C=CC2C(=O)N(Cc3ccccc3)C(=O)C2N1n1cnnc1 (configuration not stated)	-0.562
O=C1C2C=CC(C(O)c3cccc4ccccc34)N(n3cnnc3)C2C(=O)N1Cc1ccccc1 (configuration not stated)	-1.16
O=C1C2C=CC(C(O)c3ccc(B(O)O)cc3)N(Nc3ccc([N+](=O)[O-])cc3)C2C(=O)N1c1ccccc1 (configuration not stated)	-4.39
COCCOC(=O)N1C(=O)[C@@]2(c3ccccc31)[C@H](c1ccc(O)cc1)N1[C@H](c3ccccc3)[C@H](c3ccccc3)OC(=O)[C@H]1[C@@H]2C(N)=O	-0.823
O=C1C2C=CC(C(O)CCc3ccccc3)N(Nc3ccccc3)C2C(=O)N1c1ccccc1 (configuration not stated)	0.123
COc1ccc([Si](C)(C)[C@H]2[C@H](CC(=O)N3CCC[C@H]3CO)O[C@@]3(C(=O)N(c4ccccc4)c4ccccc43)[C@@H]2C)cc1	-1.12
CCCNC(=O)[C@@]1(C)c2ccccc2C(=O)N(Cc2ccc(OC(F)(F)F)cc2)[C@H]1c1ccc(CO)cc1	-0.16
